NOD2-RIPK2 inh – NOD2-RIPK2 binding disruptors in cells, primary screen, fluorescence, CHO cells, BLA complementation | Receptor-interacting serine/threonine-protein kinase 2 (Homo sapiens), O43353 | CCF4 ratio | inhibition, % at 4.98 µM | 0.38% of 360,000 active | AID 624267, 2012; in the data active means inhibition above about 21%;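 further: 0% = vehicle only and 100% = reference blocker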
Target sequence (O43353 whole entry, looked up): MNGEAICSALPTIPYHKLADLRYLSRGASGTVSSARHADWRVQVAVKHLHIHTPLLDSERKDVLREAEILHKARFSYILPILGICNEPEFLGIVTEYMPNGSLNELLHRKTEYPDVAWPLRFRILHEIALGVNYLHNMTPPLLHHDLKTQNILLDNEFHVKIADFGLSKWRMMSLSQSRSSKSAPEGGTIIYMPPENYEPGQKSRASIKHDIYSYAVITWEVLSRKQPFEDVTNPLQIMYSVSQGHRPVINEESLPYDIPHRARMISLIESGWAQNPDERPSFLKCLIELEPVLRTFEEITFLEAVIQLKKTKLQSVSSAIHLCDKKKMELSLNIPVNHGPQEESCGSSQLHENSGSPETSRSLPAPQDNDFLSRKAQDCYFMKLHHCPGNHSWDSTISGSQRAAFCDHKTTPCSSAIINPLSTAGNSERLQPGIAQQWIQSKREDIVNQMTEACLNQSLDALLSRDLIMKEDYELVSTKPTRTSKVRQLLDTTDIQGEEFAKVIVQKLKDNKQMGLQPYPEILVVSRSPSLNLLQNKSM
LANA-H2B inh – blockers of LANA interaction with H2A/H2B – biochemical, FP readout, HTS, primary screen. Protein LANA1 (Human herpesvirus 8 type P (isolate GK18)), Q9QR71. cell-free LANA-H2A/H2B peptide, fluorescence polarization. inhibition, % (test concentration not listed). 0.6% of 320,000 active; in the data active means inhibition mostly above about 10%, no sharp cut-off; inactive means mostly below about 6.7%
TLR4-MyD88 BLA – inhibitors of TLR4-MyD88 association in cells, primary screen, cell-based, HeLa CL3-4, BLA complementation, FRET ratio | Toll-like receptor 4 (Homo sapiens) + Myeloid differentiation primary response protein … | HeLa CL3-4 TLR4/MyD88 BLA complementation | inhibition, % at 8.4 µM | 0.18% of 200,000 active | AID 861, 2007; in the data active means inhibition above about 25%;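 further: 0% = vehicle and 100% = reference inhibitor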
Rtt109 HAT inh – inhibitors of C. albicans Rtt109/Vps75 HAT, primary screen, biochemical, ThioGlo CoA-SH fluorescence, plate reader. purified Rtt109/Vps75, 4 h. Histone acetyltransferase RTT109 (Candida albicans (strain SC5314 / ATCC MYA-2876)), …. 0.16% of 330,000 active. inhibition, % at 34.9 µM;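 active means inhibition of at least 50% in every replicate; inconclusive means best replicate reaches 50% inhibition but some replicates fall short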
TLR9-MyD88 block – inhibitors of TLR9-MyD88 association in cells, primary screen, cell-based, CHO, BLA complementation, fluorescence. Toll-like receptor 9 (Homo sapiens) + Myeloid differentiation primary response protein …. CCF4 FRET ratio. inhibition, % at 4.98 µM. 0.21% of 340,000 active. AID 504734, 2011;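 active means inhibition above the mean over all tested compounds plus 3 SD, cut at about 21% in these data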;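 further: 0% = DMSO only wells and 100% = clavulanate BLA inhibitor control wells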
m5-HT2A agonist – mouse Htr2a agonists via beta-arrestin recruitment, primary screen, cell-based, luminescence; AID 624169, 2012; 0.66% of 360,000 active; 5-hydroxytryptamine receptor 2A (Mus musculus), P35363; activation, % at 7.6 µM; CHO-K1 mHTR2A beta-arrestin complementation; percent of 30 µM serotonin response;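 active means activation above a run cutoff, the mean activation of all tested compounds plus 3 SD, cut at about 14% in these data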;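 further: 0% = plate median of compound wells and 100% = 30 µM serotonin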
TLR9-MyD88 cf – TLR9-MyD88 association inhibitors, retest, confirmation, cell-based, CHO, BLA complementation, fluorescence, triplicate; shares compounds with TLR9-MyD88 block; CCF4 FRET ratio; inhibition, % at 4.98 µM; 51% of 680 active;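 active means mean inhibition across three repeats above about 21% taken from the earlier screen, limit read from the data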;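 further: blue over green emission ratio reports constitutive TLR9 MyD88 association via BLA complementation; 0% = DMSO vehicle wells and 100% = clavulanate BLA inhibitor wells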
BLA counter-1 – beta-lactamase reporter inhibitors in CHO cells, artefact control for TLR9-MyD88 binding inhibitor project, cell-based, fluorescence. shares compounds with TLR9-MyD88 block. CHO-BLA cells, CCF4 FRET ratio, BLA reporter. inhibition, % at 4.98 µM. 7% of 680 active;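 active means mean inhibition above a 50% cutoff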;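 further: counterscreen of TLR9-MyD88 hits on CMV-driven BLA in CHO-K1 cells; 0% = DMSO alone and 100% = clavulanate blocking BLA; higher means less blue over green ratio so more BLA blockade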
TLR9 CHO cytotox – CHO cell viability loss – luminescence, single concentration, cytotoxicity control for TLR9-MyD88 binding inhibitor project | shares compounds with TLR9-MyD88 block | TLR9-MyD88 CHO cells cytotoxicity | inhibition, % at 4.98 µM | 39% of 680 active; in the data active means inhibition above about 11%
NOD2 RIPK2 conf – NOD2-RIPK2 binding disruptors, retest, confirmation, fluorescence, CHO cells, BLA complementation, triplicate. CCF4 FRET. shares compounds with NOD2-RIPK2 inh. 70% of 1,200 active. inhibition, % at 4.98 µM;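 active means mean inhibition across replicates above a set limit taken from the earlier primary screen, cut at about 21% in these data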;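 further: 0% = DMSO-only wells and the high end = clavulanate BLA-blocked wells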
BLA counter-2 – counter-screen for NOD2-RIPK2 interaction inhibitors: BLA reporter | 57% of 1,200 active | AID 624371 | shares compounds with NOD2-RIPK2 inh | CHO BLA reporter, CCF4 FRET ratio, counterscreen | inhibition, % at 4.98 µM;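 active means mean inhibition above the low-control mean inhibition plus three low-control SD, cut at about 11% in these data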;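 further: 0% = DMSO only wells and 100% = clavulanate high control wells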
* = called active by the depositor; ? = inconclusive; . = no result given. Sampled rows, rich in hits. Any-hit rate of the full collection: about 1.8%.

SMILES | NOD2-RIPK2 inh | LANA-H2B inh | TLR4-MyD88 BLA | Rtt109 HAT inh | TLR9-MyD88 block | m5-HT2A agonist | TLR9-MyD88 cf | BLA counter-1 | TLR9 CHO cytotox | NOD2 RIPK2 conf | BLA counter-2
N#CC(C#N)=C1C=CC=CN1/C(=C\c1ccco1)C(=O)c1ccc(Br)cc1 | 91* | 2 | 7 | 3 | 42* | 5 | 46* | 5 | 98* | 93* | 18*
O=Nc1c(O)n(Cc2c(Cl)cccc2Cl)c2ccccc12 | 29* | 1 | -3 | 1 | 35* | 0 | 14 | 24 | 6 | 36* | 42*
CCc1nc2nc(C)c(NS(=O)(=O)c3ccc(CC(C)C)cc3)c(=O)n2[nH]1 | -18 | 7 | . | 7 | -1 | 3 | . | . | . | . | .
COC(=O)c1cc(C#N)c(N2CCOCC2)nc1C | -7 | -4 | -5 | -5 | 22* | 3 | -4 | -4 | 0 | . | .
Cc1nc2ccc(NC(=O)c3ccc(C)c(S(=O)(=O)N4CCOCC4)c3)cc2s1 | -15 | -1 | . | 5 | -10 | 9 | . | . | . | . | .
Cc1cc(/C=C2\Cc3ccccc3C2=O)c(C)n1-c1ccccc1 | 10 | 1 | 1 | -6 | 21* | 0 | 19 | 23 | 8 | . | .
COCCCn1cc(CN2CC(N3CCCCC3)CS2(=O)=O)nn1 (stereo unspecified) | 3 | . | . | . | . | -4 | . | . | . | . | .
COC(=O)[C@@]1(Cc2ccc(OC)cc2)[C@H]2c3cc(C(=O)N4CCCC4)n(Cc4ccc(C)c(F)c4F)c3C[C@H]2CN1C(=O)c1ccccc1 | -7 | . | . | . | . | 2 | . | . | . | . | .
CCOC(=O)c1c(C)nc2sc(C(=O)Nc3ccc(C(C)=O)cc3)c(N)c2c1-c1ccc(OC)cc1 | 25* | -1 | 23 | -6 | 22* | 4 | 18 | 24 | 16* | 49* | 54*
CCc1nc2ccc(C(=O)NCCCn3ccnc3)cn2c1N(C)C(=O)COc1ccccc1 | -4 | . | . | . | . | -3 | . | . | . | . | .
COc1ccccc1N1C(=O)C2C(C(=O)c3ccccc3)=NN(c3ccccc3)C2C1=O (stereo unspecified) | 52* | -2 | . | 4 | 47* | -4 | 26* | 25 | 2 | 59* | 64*
Nc1c(C(=O)c2ccccc2)sc2nsc(SCCN3CCCC3)c12 | 29* | -2 | . | -5 | 28* | -4 | 21* | 18 | 9 | 44* | 47*
CNC(=O)Nc1ccc2snnc2c1 | 1 | 3 | 6 | -6 | 3 | -7 | . | . | . | . | .
O=C(O)c1ccccc1C(=O)N1N=C(c2ccccc2)CC1c1ccccc1O (stereo unspecified) | 4 | 3 | . | 2 | 5 | 0 | . | . | . | . | .
CC(C)Cn1c(N)cc(=O)n(C)c1=O | 6 | -2 | 1 | -6 | 13 | 1 | . | . | . | . | .
Nc1c(C(=O)N2CCCC2)sc2nc(-c3ccccc3)ccc12 | 34* | 1 | . | -5 | 30* | -1 | 32* | 30 | 5 | 52* | 61*
COc1ccc(C(=O)c2sc3nc(C)cc(-c4cccs4)c3c2N)cc1OC | 61* | -1 | 12 | -3 | 41* | 3 | 25* | 25 | 8 | 50* | 60*
COCCn1c(N)c(N(Cc2ccccc2)C(=O)COc2ccc(F)cc2Cl)c(=O)[nH]c1=O | 13 | 0 | . | 6 | -7 | 1 | . | . | . | . | .
Cc1ccc(C2C=C(c3ccc4c(c3)OCO4)Nc3ncnn32)cc1 (stereo unspecified) | 42* | 4 | -5 | -178 | 31* | 4 | 11 | 13 | 3 | 34* | 42*
CC[C@]12c3[nH]c4cc(-c5ccco5)ccc4c3CCN1C(=O)[C@@H](CC(=O)NCCc1ccccn1)C[C@@H]2C(=O)N1CCN(C(=O)C2CC2)CC1 | -8 | . | . | 3 | 7 | -1 | -3 | -3 | 1 | . | .
Nc1nc2c(s1)CCCCCCCCCC2 | -5 | -6 | . | . | . | 0 | . | . | . | . | .
O=[N+]([O-])c1ccc(/C=C/C2=NN(c3ccccc3)C(c3ccco3)C2)cc1 (stereo unspecified) | 4 | -6 | 17 | 0 | 11 | -4 | . | . | . | . | .
CCc1nc2c(OCC(=O)N3CCOCC3)cccn2c1N(C=O)Cc1ccccc1 | -1 | . | . | . | . | -4 | . | . | . | . | .
CC(C)n1cc(CN2CCCC(C(=O)Nc3cccc(-c4cc5ccccc5[nH]4)c3)C2)cn1 (stereo unspecified) | 5 | -1 | . | 37 | 23* | -7 | 6 | -1 | 7 | . | .
Cc1ccccc1NC(=O)/C=C/c1ccc([N+](=O)[O-])s1 | 39* | 8 | 19 | -2 | 27* | -3 | 28* | 22 | 96* | 37* | 41*
SMILES | NOD2-RIPK2 inh | LANA-H2B inh | TLR4-MyD88 BLA | Rtt109 HAT inh | TLR9-MyD88 block | m5-HT2A agonist | TLR9-MyD88 cf | BLA counter-1 | TLR9 CHO cytotox | NOD2 RIPK2 conf | BLA counter-2
CCOC(=O)c1ccc(/C=N/O)[n+](Cc2ccccc2)c1 | 3 | -6 | . | 3 | 10 | -4 | . | . | . | . | .
CCOc1ccccc1-c1cc(NC)ncn1 | -7 | . | . | . | . | -1 | . | . | . | . | .
CN1CCCN(S(=O)(=O)c2cccc(C(F)(F)F)c2)c2nc3ccccc3nc21 | -16 | -3 | . | 11 | -6 | -4 | . | . | . | . | .
Cn1c(=O)c([N+](=O)[O-])c(Cl)c2ccccc21 | 86* | . | 9 | -10 | 47* | -9 | 62* | 7 | 97* | 93* | 27*
CC(C)(C)n1nnnc1C(c1ccccc1)N1CCN(c2ncccc2C(F)(F)F)CC1 (stereo unspecified) | 9 | . | . | . | . | -1 | . | . | . | . | .
O=C(CCN1CCN(c2ccccc2)CC1)Nc1ccc2c(c1)OCO2 | 1 | 1 | 12 | -1 | -2 | 13 | . | . | . | . | .
Cc1ccc(-c2nc3cnccn3c2Nc2c(C)cccc2C)o1 | 49* | -2 | 17 | -7 | 29* | -2 | 14 | 18 | 9 | 36* | 41*
COc1cc2cc(C(=O)NC(C)c3cccc4ccccc34)c(N)nc2cc1OC (stereo unspecified) | -13 | . | . | . | . | 3 | . | . | . | . | .
